# ZTA counter: ZTA (EBV) inhibition in EBNA-1 counter-screen. ZTA-DNA binding, fluorescence polarization. 320,000 tested, 0.15% active. inhibition, % at 11 µM. P03206; in the data active = inhibition above about 33%
# Target sequence (P03206 whole entry, looked up): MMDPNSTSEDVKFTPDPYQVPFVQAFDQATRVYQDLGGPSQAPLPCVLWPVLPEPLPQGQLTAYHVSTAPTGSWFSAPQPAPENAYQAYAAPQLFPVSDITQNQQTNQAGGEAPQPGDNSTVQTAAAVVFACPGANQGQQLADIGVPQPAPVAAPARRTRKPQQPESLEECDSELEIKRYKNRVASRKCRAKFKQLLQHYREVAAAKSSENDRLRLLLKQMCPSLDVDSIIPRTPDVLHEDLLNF
# EBNA-1 inh: blocks EBNA-1 binding to DNA; EBNA-1 DNA binding, fluorescence polarization; inhibition, % at 14.8 µM; 300,000 tested, 0.34% active; AID 1950; in the data active = inhibition above about 28%
# PP1 counter: blocks human PP1-alpha phosphatase, a PP5 counter-screen; purified PP1alpha, OMFP fluorescence; inhibition, % at 6.7 µM; 320,000 tested, 0.9% active;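 active = inhibition above the mean inhibition of all tested compounds plus 3 SD, computed separately for each screening campaign, cut at about 15% in these data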
# Target sequence (P62136 whole entry, looked up): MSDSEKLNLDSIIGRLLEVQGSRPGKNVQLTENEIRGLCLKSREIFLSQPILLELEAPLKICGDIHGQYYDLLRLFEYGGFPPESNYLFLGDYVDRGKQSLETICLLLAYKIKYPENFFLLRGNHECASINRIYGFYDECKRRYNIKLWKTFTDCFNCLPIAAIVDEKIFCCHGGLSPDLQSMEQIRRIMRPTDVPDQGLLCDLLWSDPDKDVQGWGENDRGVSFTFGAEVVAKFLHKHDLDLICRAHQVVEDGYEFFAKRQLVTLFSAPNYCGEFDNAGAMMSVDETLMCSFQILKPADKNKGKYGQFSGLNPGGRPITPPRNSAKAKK
# PP5 inh: blocks human protein phosphatase 5 activity | P53041 | 320,000 tested, 0.18% active | purified PP5c, OMFP substrate fluorescence | inhibition, % at 6.7 µM;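 active = inhibition above the campaign's mean inhibition across all tested compounds plus 3 SD, cut at about 9.5% in these data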;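 note: 0% = DMSO only and 100% = 100 µM cantharidin control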
# MsrA inhibitor: inhibitors of bovine MsrA; purified bovine MsrA, absorbance read-out; inhibition, % at 15.5 µM; 360,000 tested, 0.75% active; in the data active = inhibition above about 4.5%;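 note: 0% = vehicle wells with enzyme and 100% = reference inhibitor wells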
# MsrA act: bovine methionine sulfoxide reductase A activation; purified bovine MsrA, absorbance read-out; activation, % at 10.6 µM; 360,000 tested, 0.3% active; in the data active = activation above about 7.5%;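 note: 0% = vehicle and 100% = reference activator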
# PP5 conf: PP5 (human) inhibition, confirmation; Purified PP5, fluorogenic phosphatase substrate, fluorescence; inhibition, % at 6.7 µM; shares compounds with PP5 inh; 460 tested, 22% active; in the data active = inhibition above about 9.5%
# PP1 counter 3x: counter-screen for PP5 inhibitors: human PP1 phosphatase inhibition. shares compounds with PP5 inh. PP1 enzyme, fluorescent phosphatase substrate. inhibition, % at 6.7 µM. 460 tested, 4% active. AID 2355; in the data active = inhibition above about 16%
# * hit, by the source's call; x = no result shown. This is a sample that favours compounds with a hit; in the whole collection about 2.3% have one here.
SMILES,ZTA counter,EBNA-1 inh,PP1 counter,PP5 inh,MsrA inhibitor,MsrA act,PP5 conf,PP1 counter 3x
CCOC(=O)c1c(NC(=O)COC(=O)c2ccc(Cl)nc2)sc(C)c1C,x,x,x,x,0.1,-3.9,x,x
COc1ccc(N2CCN(C(=O)c3ccc4c(c3)NC(=O)C(CSCc3ccccc3F)N4)CC2)cc1 (stereo unspecified),x,x,x,x,1.3,-0.8,x,x
CCOc1cc(/C=C2\C(=O)N(c3ccc(C(N)=O)cc3)N=C2C)ccc1OC(=O)c1cccs1,-13.8,5.3,-0.3,12.1*,x,2.0,5.9,7.3
CCCOc1ccc(N2CC(C(=O)Nc3ccc(N4CCOCC4)cc3)CC2=O)cc1 (stereo unspecified),-30.8,0.7,2.2,-4.5,-0.5,-2.2,x,x
Cn1c(=O)c2[nH]c(-c3cccnc3)nc2n(C)c1=O,-1.0,-3.9,-1.8,13.7*,2.1,-1.8,-4.1,-3.5
COCC(=O)N(Cc1cc2cccc(C)c2[nH]c1=O)c1ccccc1,-14.0,-0.1,-3.0,10.0*,2.6,-12.2,-1.9,-2.9
COc1ccc(S(=O)(=O)N2CCOCC2)cc1NC(=O)c1cccc(-n2cccc2)c1,-7.5,8.2,7.3,0.0,-0.7,-2.7,x,x
COc1ccc2nc(C(F)(F)C(F)(F)F)c(C#N)c(N)c2c1,-9.9,-8.7,5.8,9.8*,0.4,-3.9,9.0,6.9
O=[N+]([O-])c1ccccc1Nc1ccccc1[N+](=O)[O-],x,x,x,x,0.0,1.9,x,x
O=C1N=C(N2CCCCC2)S/C1=C\c1ccncc1,7.7,2.0,-1.0,-0.4,2.2,-2.9,x,x
CC(C)C[C@H](NC(=O)c1[nH]cnc1C(=O)N[C@H](C)c1ccccc1)C(=O)OC(C)(C)C,-4.5,4.9,11.2,10.2*,-0.2,0.4,7.7,8.8
COc1ccc(OC)c(C2=Nn3c(nnc3-c3cccc(OC(C)C)c3)SC2)c1,10.5,-9.6,2.7,12.4*,-0.7,-12.2,0.5,-0.1
COc1ccc(N=C2SC(C(=O)Nc3ccc4c(c3)OCO4)CC(=O)N2C)cc1 (stereo unspecified),-15.4,2.4,-0.4,1.3,-0.4,-1.9,x,x
CCNCc1cc(Br)c(OCC(=O)Nc2ccccc2)c(OC)c1,-8.8,2.7,-0.1,9.9*,-0.8,-2.0,-0.4,-3.1
CCN(CC)S(=O)(=O)c1cc(C(=O)Nc2nncs2)c(Cl)cc1Cl,3.0,9.2,3.5,11.1*,-1.6,-2.7,-2.3,-1.4
COc1ccc(NC(=O)C(c2ccc(C#N)cc2)n2c(=O)c(-c3cc4ccccc4[nH]3)nc3ccccc32)cc1 (stereo unspecified),x,x,x,x,1.3,x,x,x
COc1ccc(-c2csc(NC(=O)c3ccccc3S(C)(=O)=O)n2)cc1,9.8,-0.3,-19.5,11.3*,0.6,-8.0,-0.9,0.0
Cc1ccc(CNC(=O)c2ccc(C#CC(C)(C)O)s2)cc1,-23.1,-7.4,0.7,9.6*,-1.1,-0.3,-2.7,-1.9
CN(CCC#N)C(=O)COC(=O)c1ccc(CNS(=O)(=O)c2ccc(F)c(Cl)c2)cc1,-13.9,-0.8,2.8,1.1,0.2,-0.5,x,x
CC(C)c1ccc(CC(=O)N2CCC2(C)C(=O)NCCC#N)cc1 (stereo unspecified),x,x,x,x,-0.7,-3.4,x,x
COc1ccc(Oc2ccc3c(C(F)(F)F)cc(C(F)(F)F)nc3n2)cc1,-24.5,-2.2,0.1,15.6*,-0.8,0.6,3.0,1.5
Cc1cc(OCC(F)(F)C(F)(F)C(F)(F)C(F)(F)C(F)(F)C(F)F)nc(N)n1,-5.3,-8.5,7.9,15.2*,0.7,2.2,9.5,11.4
COc1ccccc1N1CCN(c2nc(C)nc3c2oc2ccccc23)CC1,-7.3,2.0,1.2,10.4*,0.9,-3.7,0.9,-0.1
Oc1ccccc1/C=N/Nc1cc(N2CCCC2)nc(N2CCCC2)n1,-0.1,-1.2,7.8,13.7*,1.4,-1.3,44.1*,6.3
CCOc1cc(S(=O)(=O)NCc2ccncc2)ccc1Cl,-7.9,12.1,-3.4,2.6,-1.0,0.9,x,x
SMILES,ZTA counter,EBNA-1 inh,PP1 counter,PP5 inh,MsrA inhibitor,MsrA act,PP5 conf,PP1 counter 3x
O=C(NNC(=O)c1ccc[nH]1)Nc1cc(Cl)cc(Cl)c1,-7.8,-8.9,8.1,15.8*,0.3,-1.7,-2.9,-8.2
CCCc1nc2ccc(Cl)cn2c1Cc1ccsc1,x,x,x,x,1.7,-2.5,x,x
COc1cc(C2C(C(=O)c3ccc(C)o3)=C(O)C(=O)N2c2cc(C)on2)ccc1O (stereo unspecified),6.5,2.4,0.3,0.5,2.1,-3.2,x,x
O=C(O)c1cc(N/N=C/c2ccncc2)ccc1Cl,-5.2,1.1,-7.6,10.9*,3.5,-2.5,-0.3,-2.1
COc1ccc(C2=Nn3c(nnc3-c3ccncc3)SC2)cc1,-10.7,-9.5,-2.5,11.5*,4.5,-3.2,-2.7,-3.2
CCCOC(=O)c1ccc(Oc2c(-c3ccc(O)cc3O)n[nH]c2C)cc1,-7.1,-20.6,1.5,16.1*,-1.0,1.4,3.5,6.4
CCCn1c2ccccc2c2cnn(CC(=O)NCCOC)c(=O)c21,x,x,x,x,0.4,-0.4,x,x
O=C(NCc1cccnc1)c1cc(C2CCCN(C(=O)c3cccs3)C2)on1 (stereo unspecified),x,x,x,x,0.7,-1.6,x,x
O=C1C(Cl)=C(N2CCN(c3ccccc3[N+](=O)[O-])CC2)C(=O)c2ccccc21,4.3,-1.3,9.5,13.6*,1.9,-2.5,24.4*,4.9
CCn1c(NC(=O)c2ccco2)c(-c2ccccc2Cl)c(=O)c2ccccc21,-5.8,-3.0,-0.7,11.6*,1.8,-7.1,-7.6,-5.1
COc1ccc(Cn2cc(CN3CC(N4CCN(Cc5ccccc5F)CC4)CS3(=O)=O)nn2)cc1 (stereo unspecified),x,x,x,x,1.5,-2.8,x,x
CCn1c(SCC(=O)N/N=C(/C)c2ccncc2)nc2ccccc21,1.4,3.9,-2.0,-0.5,-1.5,-1.1,x,x
COc1ccc(CC(=O)NCc2ccc3c(c2)OCO3)cc1,-1.5,-4.4,-4.4,1.8,0.2,0.1,x,x
Cc1csc(NC(=O)c2cncc(Br)c2)n1,2.5,5.8,3.6,0.5,1.9,-5.0,x,x
O=C(NCCCN1CCOCC1)C1Cc2c(ccc3ccccc23)O1 (stereo unspecified),7.8,-4.7,-0.2,-1.9,2.0,-9.3,x,x
Cc1cc(C(=O)CSc2nc3ccccc3c(=O)[nH]2)c(C)n1CC1CCCO1 (stereo unspecified),-0.3,0.2,0.3,14.6*,-0.7,-4.8,-3.7,-2.0
Cc1onc(-c2c(Cl)cccc2Cl)c1NC(=O)N1CCSCC1,-0.9,1.9,-0.7,0.2,-0.9,-3.8,x,x
CCCc1cc2c(cc1NS(=O)(=O)c1ccc(CCNC(C)=O)cc1)OCO2,6.2,-3.3,-6.5,10.7*,-1.4,2.7,-5.4,-4.7
CNC(=S)N/N=C/c1ccc(OCC(=O)Nc2c(C)cc(C)cc2C)c(OC)c1,23.2,5.7,0.6,1.4,2.1,-8.1,x,x
COc1cccc(NC(=O)N2CCN(c3cccc(C)c3)C(C)C2)c1 (stereo unspecified),-3.5,-6.1,-0.7,4.2,-0.5,4.6,x,x

# From PubChem
